Tau fluor cs: counter-screen for tau fibril formation inhibitors; tau K18 P301L Alexa594 fluorescence, heparin fibrillization; AID 1463; Potency, µM (series often up to 57.7 µM), without a hit: top-dose activity change, negative = decrease; 280,000 compounds, 0.93% hits; further: nearly all actives have a fitted effect of over 55% in size
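Human K18 P301L tau (15 uM unlabeled plus 0.24 uM Alexa 594-labeled, final) in 100 mM sodium acetate pH 7 was mixed with compound and 20 uM heparin and incubated 6 hr at 37 C.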
Tau fibril FP: inhibitors of human tau fibril formation. P10636. AID 1468. Potency, µM (top dose mostly 57.7 µM), for inactives: at the highest dose activity, negative = inhibition, most hits filed as inhibitors. K18 P301L tau heparin fibrillization, Alexa594 FP, 6 h. 280,000 compounds, 0.39% hits; further: nearly all actives have a fitted effect of over 55% in size
Target sequence (P10636 561-689 P618L limits assumed): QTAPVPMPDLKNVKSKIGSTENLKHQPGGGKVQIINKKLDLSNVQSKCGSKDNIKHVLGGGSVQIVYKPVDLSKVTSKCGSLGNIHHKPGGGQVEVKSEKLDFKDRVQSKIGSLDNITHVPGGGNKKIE
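Compound effects on tau fibrillization are measured by Alexa 594 fluorescence polarization (ex 555, em 632 nm). K18 P301L tau is used at 15 uM with 0.24 uM labeled tracer, and 20 uM heparin induces aggregation over 6 hr at 37 C.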
TR SRC2 fluor cs: Texas Red fluorescence interference in TRb-SRC2 counter-screen; TRb/SRC2 Texas Red total fluorescence interference; Potency, µM (top dose mostly 106 µM), without a hit: at the highest dose fluorescence change, negative = quenching; 280,000 compounds, 0.29% hits; active means well fitted curve in either direction with a large enough effect; inconclusive means small, poorly fitted or top-dose-only effect
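Flags fluorescent or light-absorbing compounds by total fluorescence, S + 2P, at 555 nm excitation and 632 nm emission. Mixture: 20 nM Texas Red SRC2 peptide, 0.6 uM human TRb LBD, 1 uM T3, 5% DMSO; compound exposure 5 h at ambient temperature.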
TRb-SRC2 inh: TRbeta-SRC2 interaction inhibition | P10828 | TRbeta-SRC2 peptide binding, fluorescence polarization; receptor liganded with 1 µM T3 | Potency, µM (top dose mostly 106 µM), for inactives: at the highest dose activity change, negative = inhibition, actives largely listed as inhibitors | 280,000 compounds, 0.065% hits | AID 1469;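 further: plate controls were bound peptide for no effect and peptide without receptor for full effect; nearly all actives have a fitted effect of over 50% in size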
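Fluorescence polarization of 20 nM Texas Red SRC2 peptide with 0.6 uM human TRb ligand-binding domain, in Tris buffer with 1uM T3 and 5% DMSO. Incubated 5 hr ambient; normalized to unbound and bound controls.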
Tau fibril ThT: tau fibrillization inhibition (ThT binding) | P10636 | recombinant tau K18 P301L, heparin-induced fibrillization, ThT fluorescence | Potency, µM (highest dose often 57.4 µM), for the others: top-dose activity, negative = inhibition, actives largely listed as inhibitors | 270,000 compounds, 2.1% hits; further: nearly all actives have a fitted effect of over 55% in size
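ThT emission at 510 nm, taken 1 hr after adding 30 uM dye, quantifies aggregates formed when 20 uM heparin acts on human tau K18 P301L for 6 hr at 37 C.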
RGS12 GoLoco inh: blocks human Gai1 binding to RGS12 GoLoco peptide, red readout | AID 880 | Gai1:RGS12 GoLoco peptide FP, rhodamine, 10 min | P63096 | 230,000 compounds, 0.44% hits | Potency, µM (doses to about 61.6 µM), inactives show top-dose activity, negative = inhibition, usual class: inhibitors; active means well fitted inhibition curve with a large enough effect, not every such curve was filed as active; inactive means no such curve, though single readings can be large or run the other way; further: nearly all actives have a fitted effect of over 30% in size
Target sequence (P63096 whole entry, looked up): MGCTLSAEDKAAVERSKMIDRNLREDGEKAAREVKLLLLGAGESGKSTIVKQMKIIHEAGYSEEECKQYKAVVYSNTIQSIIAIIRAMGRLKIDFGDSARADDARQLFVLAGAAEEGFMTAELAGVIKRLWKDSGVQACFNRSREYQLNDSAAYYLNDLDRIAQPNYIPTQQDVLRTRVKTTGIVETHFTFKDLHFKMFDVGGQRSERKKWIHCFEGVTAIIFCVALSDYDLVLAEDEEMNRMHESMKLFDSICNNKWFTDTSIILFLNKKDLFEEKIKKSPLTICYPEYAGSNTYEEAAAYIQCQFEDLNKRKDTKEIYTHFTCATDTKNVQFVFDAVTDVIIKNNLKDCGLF
* = called active by the depositor; ? = inconclusive; . = not tested or not shown; [ ] = remark or other dose. This is a sample that favours compounds with a hit; in the whole collection about 3.2% have one here. Unless noted, the call rests on the fitted dose curve; in most records, active means well fitted curve in the direction sought with a large enough effect; inconclusive means small, poorly fitted or top-dose-only effect, or another doubt; inactive means no such curve, though single readings can be large; an effect the other way counts as inactive or inconclusive. Unless noted, on the % scale 0 is the no-effect control and ±100 the full control effect; potency means the concentration at half of the fitted maximal effect.

SMILES	Tau fluor cs	Tau fibril FP	TR SRC2 fluor cs	TRb-SRC2 inh	Tau fibril ThT	RGS12 GoLoco inh
Cc1ccccc1N/N=C/c1sc(=O)n(Cc2cccc(C(=O)O)c2)c1Cl	?	-7%	-6%	1%	28µM*	2%
C=CCc1cccc(C2C(C)CCC3C(=O)N4C(CCC(C)C4c4cccc(CC=C)c4)C(=O)N32)c1 (stereo unspecified)	-12%[11.6 µM]	5%[11.6 µM]	-5%[11.2 µM]	-1%[11.2 µM]	-13%[11.5 µM]	.
COc1cc(C2c3c(oc4ccccc4c3=O)C(=O)N2c2ccccn2)cc(OC)c1OC (stereo unspecified)	2%	-11%	0.04µM*[quencher]	-10%	10%	.
COc1ccc(C(=O)Nc2nc(-c3ccc(Br)cc3)ns2)cc1	-9%	?	6%	-2%	?	.
CO[C@H]1COC(=O)[C@@H](CCSC)NC(=O)C/C=C\[C@@H](C)[C@H](OC)COC(=O)[C@@H](OCc2ccccc2)/C=C\[C@@H]1C	-12%[11.6 µM]	-1%[11.6 µM]	2%[11.2 µM]	8%[11.2 µM]	-9%[11.5 µM]	.
CCC(=O)N/N=C/c1ccc(-c2ccc(Cl)cc2)o1	-9%	7%	-6%	0%	?	-5%
CS(=O)(=O)c1ccc(S(=O)CC(=O)Oc2ccc(Cl)cc2)c([N+](=O)[O-])c1 (stereo unspecified)	-25%	?	-5%	-5%	3.5µM*	-1%
CCOc1ccc2nc3sc(C(=O)N4CCOCC4)c(N)c3cc2c1	?	?	0%	0%	7.1µM*	1%
C/C=C\C1=CCCC1Nc1ncnc2ccc(-c3c(C)noc3C)cc12 (stereo unspecified)	.	.	0%	-7%	.	.
CC(C)(C)C1CCC(=NNc2ccc(S(N)(=O)=O)cc2[N+](=O)[O-])CC1 (stereo unspecified)	?	11%	-1%	9%	13µM*	-3%
COc1ccc(C(=O)c2sc3nc4c(c(C(F)(F)F)c3c2N)CN(C(C)=O)CC4)cc1OC	-10%	4%	-2%	7%	14µM*	.
CCC(C)C(NC(=O)OC(C)(C)C)C(=O)NC1COC2CC(n3cc(C)c(=O)[nH]c3=O)OC12 (stereo unspecified)	.	.	2%	-1%	.	.
C=CCOC(=O)N[C@H](C[N+](=O)[O-])c1ccccc1	-6%	4%	-3%	-11%	-6%	1%
CCn1c(C)c2c([n+]1CC)CC(C)(C)CC2=O	-4%	3%	0%	-18%	-4%	11µM*
NC(CSS(=O)(=O)O)=N[C@@H]1C[C@H]2CC[C@@H]1C2	.	.	.	.	.	3%[14.2 µM]
O=C(CNc1cccc2ccccc12)c1ccc([N+](=O)[O-])cc1	?	?	-1%	1%	14µM*	-4%
C=CCC(O)CC1C2C(CC(O)CC=C)C3C1C3C2OC(C)(C)C (stereo unspecified)	-17%[11.6 µM]	-1%[11.6 µM]	-2%[11.2 µM]	7%[11.2 µM]	-14%[11.5 µM]	.
CC(C)c1ccc(NS(=O)(=O)c2ccc3nc(-c4ccccc4)[nH]c3c2)cc1	?	10µM*	1%	7%	?	.
CCCC(=O)Nc1ccc(C(=O)N/N=C/c2ccc([N+](=O)[O-])o2)cc1	-21%	-5%	?	1%	8.9µM*	67%
O=C(Cn1c(=O)c2ccccc2n2nncc12)Nc1cccc(F)c1	-2%	-7%	-1%	-2%	3%	.
N#C/C(=C/c1ccc(N2CCCCCC2)o1)c1ccc(Cl)cc1	?	?	9%	-2%	25µM*	79%
Cc1c(-c2cccc(NC(=O)Nc3ccc(Cl)cc3)c2)nc2ncccn12	10µM*[quencher]	20µM*	-2%	-1%	13%	.
CCOC(=O)c1sc(NC(=O)Nc2cccc(Cl)c2)cc1C	3.5µM*[quencher]	?	-1%	-10%	-23%	10%
COc1cc(C2N=C(N)Nc3nc4ccccc4n32)ccc1OCCC(C)C (stereo unspecified)	-22%	1%	-24%	-8%	-10%	.
COc1cccc(-c2cn3nc4c(nc3n2)CCCC4)c1	-29%	?	-10%	-4%	14µM*	62%
SMILES	Tau fluor cs	Tau fibril FP	TR SRC2 fluor cs	TRb-SRC2 inh	Tau fibril ThT	RGS12 GoLoco inh
Cc1cc(O)c2ccccc2c1O	.	.	-6%	1%	.	6%
NC(=Nc1ccc(N)cc1)C(N)=Nc1ccc(N)cc1	?	?	-3%	6%	8.9µM*	4%
COc1cccc(Oc2cn[nH]c2-c2ccc(OC)cc2O)c1	14µM*[quencher]	-11%	0%	1%	-11%	5%
Cc1ccc(NS(=O)(=O)c2ccc3nc(-c4ccccc4)[nH]c3c2)c(Br)c1	?	?	0%	4%	8%	.
COc1ccc(NC(=O)Nc2cc(-c3cn4cccnc4n3)ccc2OC)cc1	-26%	-12%	-17%	4%	-7%	.
CCC(=O)OC1(C)C(=O)C2=COC(c3ccc(OC)cc3)=CC2=C(Br)C1=O (stereo unspecified)	-11%	-7%	-1%	3%	16µM*	-2%
O=C(Nc1ccc([N+](=O)[O-])cc1O)Nc1ccccc1Br	.	.	1%	4%	.	.
COC(=O)C1=NOC2(C=C(Br)C(OC)=C(Br)C2=O)C1 (stereo unspecified)	-23%[11.6 µM]	?	-1%[11.2 µM]	6%[11.2 µM]	4µM*	.
CCCn1c(-c2ccc(F)cc2)nc2c(NCCN(C(C)C)C(C)C)nc(C)nc21	-1%	7%	-2%	-1%	-7%	-3%
Cn1cc(C=O)c2ccccc21	-5%	2%	-3%	-2%	5%	7%
CCc1cccc(C)c1N(C(=O)CS(=O)(=O)O)[C@@H](C)COC	.	.	-3%[201 µM]	8%[201 µM]	.	.
Cc1ccc(C)c2sc(N)nc12	0%	9%	-6%	-3%	-10%	12%
CCC(=O)N/N=C/c1ccc(-c2ccc([N+](=O)[O-])cc2)o1	-28%	2%	-9%	-3%	7.9µM*	13%
COc1ccc2c(c1)C(=O)C(=O)N2	3%	6%	-2%	6%	8%	34%
COC(=O)NC(C(=O)OC)(C(=O)OC)c1ccccc1	4%	11%	-3%	1%	7%	-3%
Oc1[nH]c2ccccc2c1N=NC(=S)N1CCOCC1	-18%	-11%	-3%	-8%	8.9µM*	-3%
CCc1ccc(NC(=O)c2ccc3nc(N)sc3c2)cc1	?	25µM*	0%	8%	?	-5%
Cn1c(=O)c2c(nc(N/N=C/c3ccc(OC(=O)c4ccco4)cc3)n2Cc2ccccc2Cl)n(C)c1=O	7.9µM*[quencher]	10%	-1%	0%	?	4%

High-throughput results from PubChem.
